Results on twelve compounds are retold here after PubChem BioAssay.

The structures appear in SMILES notation. Inconclusive results are not listed. For some of these results: Entries with a potency or affinity are not part of this list. The source made the active and inactive calls. Unless noted, how the calls were made is not given here.

For one assay, the target named is ATP-dependent translocase ABCB1 (Homo sapiens) (UniProt P08183). Kind of assay: P-glycoprotein substrate transport blockade – cell-based (AID 377; in the data active means fluorescence slope change above about 50%). The settings on record: MDR1-expressing cells, fluorescent substrate accumulation slope; stronger effect = higher value; concentration not given here.
ATP-dependent translocase ABCB1 (Homo sapiens), sequence (P08183 whole entry, looked up): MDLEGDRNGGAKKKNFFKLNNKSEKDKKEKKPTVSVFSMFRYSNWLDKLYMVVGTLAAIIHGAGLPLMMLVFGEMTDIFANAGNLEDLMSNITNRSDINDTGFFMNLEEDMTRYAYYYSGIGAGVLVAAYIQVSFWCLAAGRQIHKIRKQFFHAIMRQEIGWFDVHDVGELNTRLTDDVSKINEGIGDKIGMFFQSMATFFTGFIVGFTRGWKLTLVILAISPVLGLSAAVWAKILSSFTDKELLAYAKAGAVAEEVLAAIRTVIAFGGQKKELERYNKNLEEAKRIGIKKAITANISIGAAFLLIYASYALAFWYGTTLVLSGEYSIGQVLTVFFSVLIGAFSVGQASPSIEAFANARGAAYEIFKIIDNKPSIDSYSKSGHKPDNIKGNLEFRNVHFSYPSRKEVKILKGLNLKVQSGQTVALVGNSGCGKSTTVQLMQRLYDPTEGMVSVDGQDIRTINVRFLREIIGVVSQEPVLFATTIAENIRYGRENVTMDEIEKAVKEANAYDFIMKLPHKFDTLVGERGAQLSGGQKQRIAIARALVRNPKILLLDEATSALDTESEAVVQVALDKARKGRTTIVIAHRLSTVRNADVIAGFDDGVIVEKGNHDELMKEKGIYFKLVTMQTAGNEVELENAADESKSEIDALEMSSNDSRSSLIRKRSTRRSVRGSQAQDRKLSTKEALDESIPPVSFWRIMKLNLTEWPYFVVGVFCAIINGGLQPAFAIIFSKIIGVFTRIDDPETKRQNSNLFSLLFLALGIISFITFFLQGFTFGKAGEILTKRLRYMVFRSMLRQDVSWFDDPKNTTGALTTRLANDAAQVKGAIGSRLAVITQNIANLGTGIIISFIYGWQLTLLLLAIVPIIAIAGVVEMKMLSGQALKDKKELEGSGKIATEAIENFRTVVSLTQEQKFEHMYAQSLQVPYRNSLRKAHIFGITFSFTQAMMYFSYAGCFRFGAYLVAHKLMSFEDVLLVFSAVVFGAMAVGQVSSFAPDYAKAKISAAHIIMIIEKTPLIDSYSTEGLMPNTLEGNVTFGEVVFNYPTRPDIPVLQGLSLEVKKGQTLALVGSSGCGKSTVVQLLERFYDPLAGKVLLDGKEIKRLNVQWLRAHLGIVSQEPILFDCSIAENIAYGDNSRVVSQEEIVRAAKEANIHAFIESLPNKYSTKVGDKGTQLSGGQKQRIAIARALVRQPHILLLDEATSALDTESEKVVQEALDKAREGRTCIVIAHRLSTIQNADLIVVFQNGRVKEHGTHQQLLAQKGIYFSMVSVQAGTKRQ
Consider `C[N+]1(C)CCCC(OC(=O)C(O)(c2ccccc2)c2ccccc2)C1` (configuration not stated), for which the fluorescence slope change was 13% (inactive).

On to `CNCCC(Oc1ccc(C(F)(F)F)cc1)c1ccccc1` (configuration not stated), for which the fluorescence slope change was 110% (active).

Consider `CC1=C(/C=C/C(C)=C/C=C/C(C)=C\C(=O)O)C(C)(C)CCC1`, for which the fluorescence slope change was 188% (active).

Test system in the next assay: not listed separately
Nature of the assay: blockers of polyQ-driven CASP3 activation – cell-based (AID 1583). The settings on record: polyglutamine-induced caspase-3 activation, cell assay; stronger effect = higher value;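 tested at 10 µM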.
With `CC(C(=O)O)c1ccc(-c2ccccc2)c(F)c1` (configuration not stated), the inhibition (in general, the relative decrease from the control value, in per cent) was determined as 20.8%.

For the compound `Nc1ncnc2c1ncn2[C@@H]1O[C@H](CO)[C@@H](O)[C@@H]1O`, the inhibition came to 13.4%.

Take `CN(C)c1nc(N(C)C)nc(N(C)C)n1`: the inhibition is -2.79%.

In the case of `CC(C)NCC(O)COc1cccc2ccccc12` (configuration not stated), the inhibition was -12.7%.

Consider `COC(=O)[C@H](c1ccccc1Cl)N1CCc2sccc2C1`, for which the inhibition came out at 62%.

As for `C[N+]1(C)CCCC(OC(=O)C(O)(c2ccccc2)c2ccccc2)C1` (configuration not stated), the inhibition is -22.1%.

With `CC(C)NCC(O)COc1ccc(CC(N)=O)cc1` (configuration not stated), the inhibition is 16.6%.

Test system in the next assay: not listed separately
Kind of assay: yeast 75Q aggregation reduction – 75Q-TubU reporter (AID 1593). As to conditions: Yeast 75Q polyglutamine aggregation reporter.
Compound `CC(C(=O)O)c1ccc(-c2ccccc2)c(F)c1` (configuration not stated) displayed a score of 0.

`Nc1ncnc2c1ncn2[C@@H]1O[C@H](CO)[C@@H](O)[C@@H]1O`: the score came out at 1.04.

As to `CN(C)c1nc(N(C)C)nc(N(C)C)n1`, the score worked out at 1.33.

`CC(C)NCC(O)COc1cccc2ccccc12` (configuration not stated) displayed a score of 1.12.

`COC(=O)[C@H](c1ccccc1Cl)N1CCc2sccc2C1` displayed a score of 1.18.

In the case of `C[N+]1(C)CCCC(OC(=O)C(O)(c2ccccc2)c2ccccc2)C1` (configuration not stated), the score came out at 1.26.

`CC(C)NCC(O)COc1ccc(CC(N)=O)cc1` (configuration not stated) came in with a score of 1.42.

Test system in another assay: not listed separately
Nature of the assay: restoration of touch response, mutant HTT neurons – whole organism, C. elegans mechanosensory neurons, N-terminal huntingtin (AID 1599). The settings on record: C. elegans polyQ-huntingtin mechanosensory neurons, stronger effect = higher value.
`CC(C(=O)O)c1ccc(-c2ccccc2)c(F)c1` (configuration not stated): the rescue above control was determined as 19.

In turn, `Nc1ncnc2c1ncn2[C@@H]1O[C@H](CO)[C@@H](O)[C@@H]1O` gave a rescue above control of -14.3.

Compound `CN(C)c1nc(N(C)C)nc(N(C)C)n1` returned a rescue above control of 6.66.

Take `CC(C)NCC(O)COc1cccc2ccccc12` (configuration not stated): the rescue above control was -3.83.

Consider `COC(=O)[C@H](c1ccccc1Cl)N1CCc2sccc2C1`, for which the rescue above control turned out to be 1.25.

The compound `C[N+]1(C)CCCC(OC(=O)C(O)(c2ccccc2)c2ccccc2)C1` (configuration not stated) registered a rescue above control of -3.59.

Regarding `CC(C)NCC(O)COc1ccc(CC(N)=O)cc1` (configuration not stated), the rescue above control was -0.75.

Test system in another assay: not listed separately
Nature of the assay: blockers of cytochrome c efflux from mitochondria – biochemical, purified mitochondria (AID 1603).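 Further: mouse liver mitochondria challenged with calcium chloride; signal normalized to the plate average as 100%.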 As to conditions: stronger effect = lower value.
For `CC(C(=O)O)c1ccc(-c2ccccc2)c(F)c1` (configuration not stated), the cytochrome c release ratio stood at 0.68.

For the compound `Nc1ncnc2c1ncn2[C@@H]1O[C@H](CO)[C@@H](O)[C@@H]1O`, the cytochrome c release ratio came out at 1.16.

With `CN(C)c1nc(N(C)C)nc(N(C)C)n1`, the cytochrome c release ratio is 1.53.

With `CC(C)NCC(O)COc1cccc2ccccc12` (configuration not stated), the cytochrome c release ratio came to 1.04.

In the case of `COC(=O)[C@H](c1ccccc1Cl)N1CCc2sccc2C1`, the cytochrome c release ratio amounted to 0.98.

Regarding `C[N+]1(C)CCCC(OC(=O)C(O)(c2ccccc2)c2ccccc2)C1` (configuration not stated), the cytochrome c release ratio stood at 1.17.

On to `CC(C)NCC(O)COc1ccc(CC(N)=O)cc1` (configuration not stated), for which the cytochrome c release ratio amounted to 0.86.

Test system in a further assay: not listed separately
Nature of the assay: polyglutamine aggregate formation blockers (AID 1604). The settings on record: polyglutamine-induced protein aggregation inhibition assay; stronger effect = higher value; tested at 2.5 µM.
As for `CC(C(=O)O)c1ccc(-c2ccccc2)c(F)c1` (configuration not stated), the inhibition of aggregation is 29%.

With `Nc1ncnc2c1ncn2[C@@H]1O[C@H](CO)[C@@H](O)[C@@H]1O`, the inhibition of aggregation was 56.1%.

In the case of `CN(C)c1nc(N(C)C)nc(N(C)C)n1`, the inhibition of aggregation amounted to 78.1%.

Consider `CC(C)NCC(O)COc1cccc2ccccc12` (configuration not stated), for which the inhibition of aggregation is 62.1%.

Regarding `COC(=O)[C@H](c1ccccc1Cl)N1CCc2sccc2C1`, the inhibition of aggregation was determined as 77.8%.

On to `C[N+]1(C)CCCC(OC(=O)C(O)(c2ccccc2)c2ccccc2)C1` (configuration not stated), for which the inhibition of aggregation worked out at 55%.

For `CC(C)NCC(O)COc1ccc(CC(N)=O)cc1` (configuration not stated), the inhibition of aggregation was -11.1%.

Test system in a further assay: not listed separately
Nature of the assay: glutamate transport activators, MN-1 cells, MN-1 cell line (AID 1612).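 Further: tested at 1 µM final; 0% = mean of DMSO vehicle wells on each plate; positive means more glutamate uptake than control and negative means less.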 The settings on record: MN-1 motor neuron cells, stronger effect = higher value.
Take `CC(C(=O)O)c1ccc(-c2ccccc2)c(F)c1` (configuration not stated): the glutamate uptake change worked out at 14.1%.

With `Nc1ncnc2c1ncn2[C@@H]1O[C@H](CO)[C@@H](O)[C@@H]1O`, the glutamate uptake change was 13.7%.

For the compound `CN(C)c1nc(N(C)C)nc(N(C)C)n1`, the glutamate uptake change came out at 20.9%.

On to `CC(C)NCC(O)COc1cccc2ccccc12` (configuration not stated), for which the glutamate uptake change was determined as 4.46%.

In the case of `COC(=O)[C@H](c1ccccc1Cl)N1CCc2sccc2C1`, the glutamate uptake change was -7.57%.

Consider `C[N+]1(C)CCCC(OC(=O)C(O)(c2ccccc2)c2ccccc2)C1` (configuration not stated), for which the glutamate uptake change is -13.3%.

Turning to `CC(C)NCC(O)COc1ccc(CC(N)=O)cc1` (configuration not stated), the glutamate uptake change was -9.65%.

Test system in another assay: not listed separately
Kind of assay: GFP-Q80 aggregate reduction, neuronal-like cells, cell-based, NGF-treated PC12, GFPQ80 (AID 1614).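 Further: lower means fewer inclusions and 0 means no inclusions at all.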 As to conditions: PC12 NGF-treated GFP-polyQ80 inclusion reduction.
Compound `CC(C(=O)O)c1ccc(-c2ccccc2)c(F)c1` (configuration not stated) had an inclusion score of 2.

`Nc1ncnc2c1ncn2[C@@H]1O[C@H](CO)[C@@H](O)[C@@H]1O`: the inclusion score is 1.5.

`CN(C)c1nc(N(C)C)nc(N(C)C)n1` registered an inclusion score of 2.

`CC(C)NCC(O)COc1cccc2ccccc12` (configuration not stated) showed an inclusion score of 2.

Turning to `COC(=O)[C@H](c1ccccc1Cl)N1CCc2sccc2C1`, the inclusion score is 2.

The compound `C[N+]1(C)CCCC(OC(=O)C(O)(c2ccccc2)c2ccccc2)C1` (configuration not stated) yielded an inclusion score of 2.

Compound `CC(C)NCC(O)COc1ccc(CC(N)=O)cc1` (configuration not stated) yielded an inclusion score of 2.

Test system in a further assay: not listed separately
Nature of the assay: 75Q-TubH aggregate inhibition, S. cerevisiae, yeast (AID 1616). As to conditions: S. cerevisiae 75Q-TubH polyglutamine aggregation suppression; stronger effect = higher value.
Compound `CC(C(=O)O)c1ccc(-c2ccccc2)c(F)c1` (configuration not stated) registered an aggregation suppression score of 0.00404.

Regarding `Nc1ncnc2c1ncn2[C@@H]1O[C@H](CO)[C@@H](O)[C@@H]1O`, the aggregation suppression score was 0.666.

`CN(C)c1nc(N(C)C)nc(N(C)C)n1`: the aggregation suppression score was determined as 1.21.

`CC(C)NCC(O)COc1cccc2ccccc12` (configuration not stated) had an aggregation suppression score of 0.965.

`COC(=O)[C@H](c1ccccc1Cl)N1CCc2sccc2C1` displayed an aggregation suppression score of 1.88.

`C[N+]1(C)CCCC(OC(=O)C(O)(c2ccccc2)c2ccccc2)C1` (configuration not stated) displayed an aggregation suppression score of 1.44.

In turn, `CC(C)NCC(O)COc1ccc(CC(N)=O)cc1` (configuration not stated) displayed an aggregation suppression score of 1.39.

Test system in the next assay: not listed separately
Nature of the assay: compounds altering circadian rhythm period length – cell-based, LOPAC library, luminescence reporter (AID 2774).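 Further: values are relative to mean of DMSO wells on each plate.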 The settings on record: circadian reporter cells, at 7 µM, actives lie on both sides.
Regarding `COc1ccc(/C=C/C(=O)Nc2ccccc2C(=O)O)cc1OC`, the period change was -0.165 h (inactive).

As for `O=c1ccc2ccc(O)c(O)c2o1`, the period change was 0.03 h (inactive).

Regarding `CN(C)c1nc(N(C)C)nc(N(C)C)n1`, the period change is -0.095 h (inactive).

Turning to `CC(C)NCC(O)COc1cccc2ccccc12` (configuration not stated), the period change is -0.115 h (inactive).

For `O=[N+]([O-])c1cccc2cn[nH]c12`, the period change was -0.295 h (inactive).

In the case of `CC(C)NCC(O)COc1ccc(CC(N)=O)cc1` (configuration not stated), the period change is 0.015 h (inactive).

Turning to `CNCCC(Oc1ccc(C(F)(F)F)cc1)c1ccccc1` (configuration not stated), the period change was -0.16 h (inactive).

With `CC1=C(/C=C/C(C)=C/C=C/C(C)=C\C(=O)O)C(C)(C)CCC1`, the period change was 0.45 h (inactive).
